Where “and” joins values, the source holds several entries; their conditions need not be identical. Equal entries are not always repeated. In all, about 5,500 compounds went through this assay and about 2,000 (36%) were called active. Roughly 18% stayed inconclusive and do not appear here. Cut-off read from the data, not from the text of the source: active = normalized growth mostly below about 0.91 (no sharp cut-off); inconclusive = no clear call, values can overlap the other calls; inactive = mostly above about 0.92. Some of the results follow.
Test: chemical genetic growth profiling, strain panel (AID 1159580);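 note: tested at 20 µM; growth read once vehicle control cultures reached saturation at 30 °C; 1 = growth at the plate median or of vehicle wells; lower values mean less growth of the strain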
Conditions: S. cerevisiae deletion strains, growth OD

Measured: normalized growth

COCCOC(=O)C1=C(C)NC(C)=C(C(=O)OC(C)C)C1c1cccc([N+](=O)[O-])c1 (stereo not given)
inactive: locus YAL013W, strain DEP1, hits give low values 1.01 | locus YAL021C, strain ccr4, hits give low values 1.04 | locus YAL026C, strain drs2, hits give low values 1.02 | locus YAL030W, strain snc1, hits give low values 1.02 | locus YAL040C, strain CLN3, hits give low values 1 | locus YBL061C, strain skt5, hits give low values 1.02 | locus YBR009C, strain hhf1, hits give low values 0.988 | locus YBR021W, strain FUR4, hits give low values 1.01 | locus YBR023C, strain chs3, hits give low values 1.02 | locus YBR171W, strain sec66, hits give low values 1.02 | locus YBR229C, strain ROT2, hits give low values 0.999 | locus YBR231C, strain swc5, hits give low values 0.996 | locus YBR279W, strain paf1, hits give low values 0.992 | locus YCL011C, strain gbp2, hits give low values 1.02 | locus YCL016C, strain dcc1, hits give low values 1.01 | locus YCL029C, strain bik1, hits give low values 1.02 | locus YCL061C, strain MRC1 (second series), hits give low values 1.01 | locus YCL069W, strain vba3, hits give low values 1.02 | locus YCR088W, strain abp1, hits give low values 1.01 | locus YDL005C, strain med2, hits give low values 1.01 | locus YDL035C, strain GPR1, hits give low values 1.01 | locus YDL040C, strain nat1, hits give low values 0.999 | locus YDL074C, strain BRE1, hits give low values 0.996 | locus YDL101C, strain DUN1, hits give low values 1.01 | locus YDL134C, strain PPH21, hits give low values 1.01 | locus YDL185W, strain tfp1, hits give low values 1.02 | locus YDL192W, strain arf1, hits give low values 1.02 | locus YDR001C, strain nth1, hits give low values 1.01 | locus YDR069C, strain doa4, hits give low values 0.982 | locus YDR101C, strain arx1, hits give low values 1.01 | locus YDR137W, strain rgp1, hits give low values 0.925 | locus YDR150W, strain NUM1, hits give low values 1.01 and 0.999 | locus YDR159W, strain sac3, hits give low values 0.967 | locus YDR162C, strain NBP2, hits give low values 0.992 | locus YDR195W, strain ref2 1.01 | locus YDR297W, strain sur2, hits give low values 1.01 | locus YDR318W, strain mcm21, hits give low values 1.01 | locus YDR334W, strain swr1, hits give low values 1 | locus YDR335W, strain msn5, hits give low values 1.01 | locus YDR363W, strain ESC2, hits give low values 1.01 | locus YDR388W, hits give low values 1.01 | locus YDR392W, strain spt3, hits give low values 0.977 | locus YDR502C, strain sam2, hits give low values 1 | locus YEL003W, strain gim4, hits give low values 1.01 | locus YEL037C, strain rad23, hits give low values 1.01 | locus YEL061C, strain CIN8 (second series), hits give low values 1 | locus YEL061C, strain CIN8, hits give low values 1 | locus YER002W, strain NOP16, hits give low values 0.993 | locus YER015W, strain faa2, hits give low values 1.01 | locus YER016W, strain bim1, hits give low values 0.989 | locus YER110C, hits give low values 1.02 | locus YER111C, strain swi4, hits give low values 1.02 | locus YER155C, strain BEM2 (second series), hits give low values 1.03 | locus YER155C, strain BEM2, hits give low values 1.02 | locus YER167W, strain BCK2, hits give low values 1.01 | locus YFR010W, strain ubp6, hits give low values 1.01 | locus YGL078C, strain dbp3, hits give low values 1.01 | locus YGL086W, strain mad1, hits give low values 0.992 | locus YGL167C, strain pmr1, hits give low values 1 | locus YGL173C, strain kem1, hits give low values 1.01 | locus YGL227W, strain vid30, hits give low values 1.03 | locus YGL240W, strain doc1, hits give low values 0.984 | locus YGL248W, strain PDE1, hits give low values 1 | locus YGL253W, strain hxk2, hits give low values 1.01 | locus YGR078C, strain PAC10, hits give low values 1 and 0.918 | locus YGR135W, strain pre9, hits give low values 0.997 | locus YGR229C, strain SMI1, hits give low values 1 | locus YGR252W, strain gcn5, hits give low values 0.961 | locus YHR013C, strain ard1, hits give low values 1.02 | locus YHR027C, strain rpn1, hits give low values 1.01 | locus YHR030C, strain SLT2, hits give low values 1.01 and 0.955 | locus YHR079C, strain IRE1 (second series), hits give low values 1 | locus YHR079C, strain IRE1, hits give low values 0.95 | locus YHR094C, strain hxt1, hits give low values 1.01 | locus YHR129C, strain ARP1, hits give low values 0.999 | locus YHR142W, strain chs7, hits give low values 1.04 | locus YHR200W, strain rpn10, hits give low values 1.02 | locus YIL066C, strain RNR3, hits give low values 1.01 | locus YIL073C, strain SPO22, hits give low values 1.04 | locus YIL125W, strain kgd1, hits give low values 1.01 | locus YIR030C, strain dcg1, hits give low values 1.01 | locus YJL092W, strain hpr5, hits give low values 1.02 | locus YJL095W, strain BCK1 (second series), hits give low values 1.02 | locus YJL095W, strain BCK1, hits give low values 1 and 0.972 | locus YJL115W, strain asf1, hits give low values 1.02 | locus YJL129C, strain trk1, hits give low values 0.987 | locus YJL134W, strain LCB3, hits give low values 1.01 | locus YJL154C, strain vps35, hits give low values 1 | locus YJL164C, strain tpk1, hits give low values 1.02 | locus YJL166W, strain qcr8, hits give low values 1.02 | locus YJL168C, strain set2, hits give low values 1.01 | locus YJL187C, strain SWE1 (second series), hits give low values 1 | locus YJL187C, strain SWE1, hits give low values 1.01 | locus YJR043C, strain POL32, hits give low values 0.999 | locus YJR066W, strain TOR1, hits give low values 0.946

— PubChem BioAssay AID1159580 (chemical genetic matrix, 2015)
